Results filed as inconclusive are left out. The source made the active and inactive calls. Unless noted, calls come from the whole dose curve; as a rule, active = well fitted curve in the direction sought with a large enough effect in the repeat runs; inconclusive = weak or mixed curves; inactive = no such curve, though single readings can be large; an effect the other way counts as inactive or inconclusive.
Key:
[1] = qHTS assay to identify small molecule antagonists of the estrogen related receptor (ERR) signaling pathway (AID 1224819; note: nearly all actives have a fitted effect of over 50% in size; note: potency is the fitted concentration of half-maximal effect)
How it was run: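 Luminescence readout (One-Glo, 30 min, RT) of ERR cell line after 18 h compound exposure at 37 C; cells seeded 2,000/well, pre-incubated 6 h, compounds pinned from DMSO stocks.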

[2] = qHTS assay to identify small molecule agonists of the estrogen related receptor (ERR) signaling pathway (AID 1224820); note: potency is the fitted concentration of half-maximal effect
How it was run: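 Quantitative HTS of the LOPAC library used NTP ERR reporter cells treated 18 h at 37 C. Signal is luminescence after One-Glo addition and a 30 min room-temperature incubation.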

[3] = system: estrogen-related receptor alpha (ERRalpha) with PGC-1alpha coactivator, human; assay: qHTS assay to identify small molecule antagonists of the estrogen related receptor signaling pathway with the pleiotropic PPARgamma coactivator (PGC) (AID 1224821; calls by dose curve; note: nearly all actives have a fitted effect of over 50% in size; note: potency is the fitted concentration of half-maximal effect)
How it was run: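 Quantitative HTS for antagonism: PGC/ERR cells received compounds after 6 h attachment and were incubated 18 h at 37 C, with luminescence (One-Glo) as the endpoint.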

[4] = qHTS assay to identify small molecule antagonists of the estrogen related receptor signaling pathway with the pleiotropic PPARgamma coactivator (PGC) cell viability counter screen (AID 1224822;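 note: series mostly up to about 46 µM; viability read after 17.5 h compound exposure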)
How it was run: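 PGC/ERR cells were plated at 2,000 per well and allowed 6 h to settle before compound addition. Following 17.5 h at 37 C, CellTiter-Fluor reagent was added and fluorescence was read 30 min later.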

[5] = qHTS assay to identify small molecule agonists of the estrogen related receptor signaling pathway with the pleiotropic PPARgamma coactivator (PGC) (AID 1224823); note: potency is the fitted concentration of half-maximal effect
How it was run: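 Cell-based luciferase assay in the NTP-supplied PGC/ERR line, 2,000 cells/well; 18 h compound exposure at 37 C, luminescence after One-Glo.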

Measured: Potency

CC1CCN=C(N)S1 (stereo not given)
inactive: all assays above

O=c1ccn([C@@H]2O[C@H](COP(=O)(O)OP(=O)(O)O)[C@@H](O)[C@H]2O)c(=O)[nH]1
inactive: all assays above

CC(=O)N[C@H](C(=O)O)C(C)(C)SN=O
inactive: all assays above

[Li+]
inactive: all assays above

CC(=O)NC[C@H]1CN(c2ccc(N3CCOCC3)c(F)c2)C(=O)O1
inactive: all assays above

NC(N)=N[C@@H](CCC(=O)O)C(=O)O
inactive: all assays above

CSc1nc(N)c2ncn([C@@H]3O[C@H](COP(=O)(O)OP(=O)(O)OP(=O)(O)O)C(O)[C@H]3O)c2n1 (stereo not given in full)
inactive: all assays above

CCN(CC)CCNC(=O)c1ccc(NS(C)(=O)=O)cc1
inactive: all assays above

Cc1nc2c(OCc3ccccc3)cccn2c1CC#N
inactive: all assays above

C=CC(N)CCC(=O)O (stereo not given)
inactive: all assays above

N[C@@H](CCCC(=O)O)C(=O)O
inactive: all assays above

CC[C@H](C)C(=O)O[C@H]1CCC=C2C=C[C@H](C)[C@H](CC[C@@H]3C[C@@H](O)CC(=O)O3)[C@H]21
active: [2] 3480 nM
inactive: all other assays above

Fc1ccc(CN(C2=NCCN2)c2c(Cl)cccc2Cl)cc1
inactive: all assays above

COc1ccc(-c2cc3ncc(C)n3c(Nc3ncccc3C(N)=O)n2)cc1OC
active: [1] 2870 nM | [3] 2370 nM
inactive: all other assays above

C[C@H](O)C(=O)C1=Nc2c(nc(N)[nH]c2=O)NC1
inactive: all assays above

N[C@@H](Cc1ccc(O)c(O)c1)C(=O)O
inactive: all assays above

Nc1nc2c(cnn2CCc2ccccc2)c2nc(-c3ccco3)nn12
inactive: all assays above

CC(=O)N[C@@H](Cc1c[nH]c2ccccc12)C(=O)OCc1cc(C(F)(F)F)cc(C(F)(F)F)c1
inactive: all assays above

O=C1CCC(c2ccc(-n3ccnc3)cc2)=NN1
inactive: all assays above

O=C(O)CCc1ccc(NCc2cccc(Oc3ccccc3)c2)cc1
inactive: all assays above

Cc1cccc(C#Cc2ccccc2)n1
active: [2] 12800 nM | [5] 9440 nM
inactive: all other assays above

N[C@@H](CCC(=O)N[C@H](CSN=O)C(=O)NCC(=O)O)C(=O)O
inactive: all assays above

CCCCCCCCCCCCCCSCC(=O)O
inactive: all assays above

N#Cc1cc([N+](=O)[O-])c2sc(C(N)=O)[n+]([O-])c2c1
inactive: all assays above

COc1cc(CNC(=O)CCCCCCC(C)C)ccc1O
inactive: all assays above

O=C1Cc2c([nH]c3ccc(Br)cc23)-c2ccccc2N1
active: [2] 2980 nM | [5] 1230 nM
inactive: all other assays above

CC(C)NC[C@@H](O)c1ccc(O)c(O)c1
inactive: all assays above

Nc1nc2ccc(Cl)cc2n2c(-c3ccccc3)nnc12
inactive: all assays above

Nc1ccc(-c2nc3ccc(-c4nc5ccc(N)cc5[nH]4)cc3[nH]2)cc1
inactive: all assays above

CCOC(=O)C12CC1/C(=N/O)c1ccccc1O2 (stereo not given)
inactive: all assays above

Reference: PubChem BioAssay (Tox21)
